This passage reports growth inhibition results from the supplement of paper PMC8253809.

The assay concerns SUDIPGIV (diffuse intrinsic pontine glioma line)
The experiment in a line: growth inhibition (% activity, log2 RLU normalised to DMSO / staurosporine); higher = more growth inhibition. The settings on record: 33 µM. Put shortly: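 Approved drugs, at a single final concentration of about 33 μM, were applied in triplicate to pHGG cell lines and H9-derived neural stem cells for 7 days at 37 °C, 5% CO2. The growth-inhibition value is the replicate median of log2-transformed CellTiter-Glo luminescence normalised per plate to % activity between solvent and positive control wells.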
Take `Cc1cc2c(s1)Nc1ccccc1N=C2N1CCN(C)CC1`: the growth inhibition is 3.12%.

As for `OC(Cn1cncn1)(Cn1cncn1)c1ccc(F)cc1F`, the growth inhibition was -0.234%.

As for `CC(C)C[C@H](NC(=O)[C@H](Cc1ccccc1)NC(=O)c1cnccn1)B(O)O`, the growth inhibition came out at 59.3%.

With `Clc1ccccc1CN1CCc2sccc2C1`, the growth inhibition came to 0.722%.

For the compound `CNC(CC(C)C)C(=O)NC1C(=O)NC(CC(N)=O)C(=O)NC2C(=O)NC3C(=O)NC(C(=O)NC(C(=O)O)c4cc(O)cc(O)c4-c4cc3ccc4O)C(O)c3ccc(c(Cl)c3)Oc3cc2cc(c3OC2OC(CO)C(O)C(O)C2OC2CC(C)(N)C(O)C(C)O2)Oc2ccc(cc2Cl)C1O` (centres undefined), the growth inhibition was -0.924%.

`Nc1ccc(S(=O)(=O)Nc2ncccn2)cc1`: the growth inhibition is -0.517%.

Take `COC1=C(OC)C(=O)C(CCCCCCCCCCO)=C(C)C1=O`: the growth inhibition was found to be 1.6%.

`C=C[C@H]1CN2CC[C@H]1C[C@H]2[C@H](O)c1ccnc2ccc(OC)cc12`: the growth inhibition is 2.17%.

As for `COC(=O)C1=C(C#N)NC(C)=C(C(=O)OC(C)C)C1c1cccc([N+](=O)[O-])c1` (centres undefined), the growth inhibition is -1.37%.

`CS(=O)(=O)c1ccc(C(=O)Nc2ccc(Cl)c(-c3ccccn3)c2)c(Cl)c1`: the growth inhibition worked out at 0.0205%.

On to `N=C(N=C(N)N)N1CCOCC1`, for which the growth inhibition was -0.801%.

Take `CCOC(=O)c1c(CSc2ccccc2)n(C)c2cc(Br)c(O)c(CN(C)C)c12`: the growth inhibition is -4.36%.

As to `CCC[C@H](N[C@@H](C)C(=O)N1[C@H](C(=O)O)C[C@@H]2CCCC[C@@H]21)C(=O)OCC`, the growth inhibition was determined as 0.563%.

As for `CC(=O)OCC(=O)[C@@]12N=C(C)O[C@@H]1C[C@H]1[C@@H]3CCC4=CC(=O)C=C[C@]4(C)[C@H]3[C@@H](O)C[C@@]12C`, the growth inhibition is -3.7%.

Turning to `CCCNC(C)C(=O)Nc1c(C)csc1C(=O)OC` (centres undefined), the growth inhibition is 0.331%.

Take `Clc1ccc(C(Cn2ccnc2)OCc2csc3c(Cl)cccc23)c(Cl)c1` (centres undefined): the growth inhibition worked out at 13.8%.

Turning to `COc1ccccc1OCCNCC(O)COc1cccc2[nH]c3ccccc3c12` (centres undefined), the growth inhibition came to 1.9%.

Turning to `O=C1O[C@H]([C@@H](O)CO)C([O-])=C1O.[Na+]`, the growth inhibition was -3.14%.

Take `CC(C)NCC(O)c1ccc(NS(C)(=O)=O)cc1` (centres undefined): the growth inhibition came out at 3.05%.

For the compound `Cn1nnc2c(C(N)=O)ncn2c1=O`, the growth inhibition is -4.09%.

Take `O=C(Nc1cccc2c(=O)cc(-c3nnn[nH]3)oc12)c1ccc(OCCCCc2ccccc2)cc1`: the growth inhibition worked out at 2.11%.

For `CN1CCC(=C2c3ccccc3CCc3sccc32)CC1`, the growth inhibition was determined as 3.73%.

With `Clc1ccc(CCC(Cn2ccnc2)Sc2c(Cl)cccc2Cl)cc1` (centres undefined), the growth inhibition worked out at 13.5%.

Consider `COC(=O)[C@@H]1CC2=CC(=O)CC[C@]2(C)[C@@]23O[C@@H]2C[C@@]2(C)[C@@H](CC[C@@]24CCC(=O)O4)[C@H]13`, for which the growth inhibition was found to be 0.898%.
